Among the data in PubChem BioAssay (NCATS) are Potency, activity, negative = inhibition and outcome values, retold here.

For assay [1], the target named is Glutathione peroxidase 1 (Homo sapiens) (UniProt P07203). The assay is described as follows: Primary qHTS Assay for Inhibitors of Recombinant Selenoprotein Glutathione Peroxidase 1 (GPX1) (AID 1845191). For activity, negative = inhibition: % is set by controls: 0 for no effect and ±100 for the full control effect. Note: nearly all actives have a fitted effect of over 65% in size. As to conditions: recombinant GPX1, GR-coupled NADPH fluorescence, 15 min; series mostly up to 48.8 µM. The method, boiled down:
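GR-coupled readout: NADPH consumption tracked by fluorescence, ex 340/em 450 nm, at t=0 and after 15 min at RT. Final mix 10 nM GPX1, 1 mM GSH, 0.5 mM CHP, 0.5 mM NADPH, 100 nM GR, 0.01% BSA, following 30 min enzyme–compound preincubation.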

Assay [2] has as its target Phospholipid hydroperoxide glutathione peroxidase GPX4 (Homo sapiens) (UniProt P36969). The assay is described as follows: Primary qHTS Assay for Inhibitors of Recombinant Selenoprotein Glutathione Peroxidase 4 (GPX4) (AID 1845192). Note: nearly all actives have a fitted effect of over 65% in size. To be noted: recombinant GPX4, GR-coupled NADPH fluorescence, 15 min; series mostly up to 50 µM. The procedure, abridged: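 Steps: GPX4 plus compound, 30 min RT; add GR/GSH/NADPH master mix; start with cumene hydroperoxide; read 340/450 nm fluorescence at 0 and 15 min. Finals were 200 nM GPX4, 1 mM GSH, 0.5 mM CHP, 0.5 mM NADPH, 100 nM GR.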

The nature of assay [3]: Quantitative High-Throughput drug screen in 47 multiple myeloma cell lines against the NCATS MIPE library collection: FR4_PLB cell viability assay (AID 1918924; note: nearly all actives have a fitted effect of over 35% in size; note: potency is the fitted concentration of half-maximal effect). To be noted: FR4_PLB myeloma cells viability, CellTiter-Glo ATP, 48 h; series mostly up to 45.8 µM. The procedure, abridged:
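We plated 500 myeloma cells per well, pinned in MIPE 4.0 compounds, and incubated for 48 hours at 37C. ATP was then quantified with CellTiter-Glo, with DMSO and media-only wells defining 100% and 0%.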
A general note: In ATP-based viability assays light output follows the ATP content of the culture.

Assay [4] is described as follows: Quantitative High-Throughput drug screen in 47 multiple myeloma cell lines against the NCATS MIPE library collection: EJM_DSMZ cell viability assay (AID 1918926; note: nearly all actives have a fitted effect of over 30% in size; note: potency is the fitted concentration of half-maximal effect). As to conditions: EJM myeloma cell viability, CellTiter-Glo ATP, 48 h; series mostly up to 45.8 µM. The procedure, abridged:
(§1)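 Steps: seed 500 cells per well; pin-transfer MIPE 4.0 library; incubate 48 h at 37C, 5% CO2, humidified; add CellTiter-Glo, 5 min room temperature; read luminescence.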

Assay [5] in a line: Quantitative High-Throughput drug screen in 47 multiple myeloma cell lines against the NCATS MIPE library collection: AMO1_DSMZ cell viability assay (AID 1918927; note: nearly all actives have a fitted effect of over 30% in size; note: potency is the fitted concentration of half-maximal effect). As to conditions: AMO1 myeloma cells viability, CellTiter-Glo ATP luminescence, 48 h; series mostly up to 45.8 µM. The procedure, abridged:
as §1

Assay [6] can be described thus: Quantitative High-Throughput drug screen in 47 multiple myeloma cell lines against the NCATS MIPE library collection: Delta47_JCRB cell viability assay (AID 1918925; note: nearly all actives have a fitted effect of over 45% in size; note: potency is the fitted concentration of half-maximal effect). To be noted: Delta47 myeloma viability, CellTiter-Glo ATP, 48 h; series mostly up to 45.8 µM. The procedure, abridged: as §1

Records with an inconclusive call do not appear. Values without a mark were called inactive. Active and inactive are the calls of the source. Calls come from the whole dose curve; as a rule, active = well fitted curve in the direction sought with a large enough effect; inconclusive = small, poorly fitted or top-dose-only effect, or another doubt; inactive = no such curve, though single readings can be large; an effect the other way counts as inactive or inconclusive.

Glutathione peroxidase 1 (Homo sapiens), sequence (P07203 whole entry, looked up): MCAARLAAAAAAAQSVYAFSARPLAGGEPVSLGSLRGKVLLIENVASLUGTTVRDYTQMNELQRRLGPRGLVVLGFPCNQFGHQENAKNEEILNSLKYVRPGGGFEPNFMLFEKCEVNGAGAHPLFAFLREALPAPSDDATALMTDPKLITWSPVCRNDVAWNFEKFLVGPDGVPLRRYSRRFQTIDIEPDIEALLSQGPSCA
Phospholipid hydroperoxide glutathione peroxidase GPX4 (Homo sapiens), sequence (P36969 whole entry, looked up): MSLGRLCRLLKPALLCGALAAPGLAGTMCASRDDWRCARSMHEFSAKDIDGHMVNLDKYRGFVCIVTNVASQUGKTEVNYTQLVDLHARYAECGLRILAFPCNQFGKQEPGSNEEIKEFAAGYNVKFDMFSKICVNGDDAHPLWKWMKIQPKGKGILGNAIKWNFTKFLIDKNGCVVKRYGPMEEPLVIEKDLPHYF

As for `COc1ccc(CC2=NN3C([C@@H](CCc4ccccc4)[C@@H](C)O)=NC(C)C3C(=O)N2)cc1OC` (stereo partly drawn), the Potency result in assay [1], in assay [2], in assay [3], in assay [4] and in assay [5] was “inactive” in each case.
As for `Fc1ccc(Cl)cc1-c1nc(Nc2ccncc2)c2nccnc2n1`, the Potency result in assay [1], in assay [2] and in assay [3] was “inactive” each time. The Potency in assay [4] was 8.33 µM (active); in assay [5], 5.26 µM (active).
Regarding `Cc1cc(-c2ccc(CC(=O)Nc3ccc(-c4cccnc4)cc3)cc2)ccn1`, the Potency result in assay [1] and in assay [2] was “inactive” each time. Also, the Potency in assay [5] is 18.7 µM (active).
For `COc1ccccc1-c1cccc(-c2c(O)c3cc(C#N)c(Cl)cc3[nH]c2=O)c1`, the Potency result in assay [1], in assay [3] and in assay [4] was “inactive” in each case.
On to `Cc1ccc(-n2nc(C(C)(C)C)cc2NC(=O)Nc2ccc(OCCN3CCOCC3)c3ccccc23)cc1`, for which the Potency entry in assay [1] and in assay [2] was “inactive” each time. In addition, the Potency in assay [4] and in assay [5] was 18.7 µM (active) throughout.
Turning to `O=c1ncn2nc(Sc3ccc(F)cc3F)ccc2c1-c1c(Cl)cccc1Cl`, the Potency result in assay [1], in assay [2] and in assay [3] was “inactive” in each case. In assay [5], the Potency is 18.7 µM (active).
Turning to `Nc1cccc(S(=O)(=O)N2CCCN(S(=O)(=O)c3ccc4c(c3)OCCO4)CC2)c1`, the Potency entry in assay [1], in assay [2] and in assay [3] was “inactive” throughout. Moreover, the Potency in assay [6] was 0.833 µM (active); in assay [5] it was 4.18 µM (active).
Take `NC(=O)C1CCCc2c1[nH]c1ccc(Cl)cc21` (stereo not drawn): the Potency entry in assay [1], in assay [2], in assay [3] and in assay [4] was “inactive” throughout. Also, in assay [5], the Potency was 14.8 µM (active).
As to `COCCNCCCn1c(C(=O)CF)c(-c2ccc(C)cc2)c2c(N)ncnc21`, the Potency result in assay [1], in assay [2] and in assay [6] was “inactive” in each case. Moreover, the Potency in assay [3] was 13.2 µM (active); in assay [4] it was 4.18 µM (active).
Turning to `CN[C@@H](C)C(=O)N[C@H]1CCCC[C@H]2CC[C@@H](C(=O)N[C@@H](c3ccccc3)c3cn(CCCCc4ccc(CCCCn5cc([C@@H](NC(=O)[C@@H]6CC[C@@H]7CCCC[C@H](NC(=O)[C@H](C)NC)C(=O)N76)c6ccccc6)nn5)cc4)nn3)N2C1=O`, the Potency entry in assay [1] and in assay [2] was “inactive” each time. The Potency in assay [6] was 3.72 µM (active); in assay [4], 5.26 µM (active).
Consider `Cc1c(CCOc2ccc(C(=O)O)cc2)c2cc(Cl)ccc2n1C(c1ccccc1)c1ccccc1`, for which the Potency entry in assay [1], in assay [3], in assay [4] and in assay [5] was “inactive” each time.
Regarding `COc1ccc2c3n(c(=NC(=O)c4cccnc4)nc2c1OC)CCN3`, the activity, negative = inhibition in assay [1] is 0.782% [at 4.49 µM]. The outcome in assay [2] was “inactive [at 4.52 µM]”. The Potency in assay [3] was 16.6 µM (active); in assay [6], 2.09 µM (active); in assay [4], 7.43 µM (active); in assay [5], 18.7 µM (active).
